According to PubChem BioAssay AID1159580 (chemical genetic matrix, 2015):
“And” between values parts separate entries of the source, which are not always exact repeats. Equal entries are not always repeated. Screen size: about 5,500 compounds; about 2,000 (36%) were called active. Another 18% or so got no clear call; they are omitted. No stated cut-off is given here; in the data, active means normalized growth mostly below about 0.91 (no sharp cut-off); inconclusive means no clear call, values can overlap the other calls; inactive means mostly above about 0.92. The list shows a part of the results.

Assay: chemical genetic growth profiling, strain panel (AID 1159580);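 further: tested at 20 µM; growth read once vehicle control cultures reached saturation at 30 °C; 1 = growth at the plate median or of vehicle wells; lower values mean less growth of the strain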
Settings: S. cerevisiae deletion strains, growth OD

Measured: normalized growth

COC(=O)c1c(OC)cc2c(c1C)Oc1c(Cl)c(O)c(Cl)c(C)c1C(=O)O2
inactive: locus YAL021C, strain ccr4, hits give low values 0.99 | locus YAL026C, strain drs2, hits give low values 0.99 | locus YAL030W, strain snc1, hits give low values 0.977 | locus YBL061C, strain skt5, hits give low values 0.993 | locus YBR009C, strain hhf1, hits give low values 0.993 | locus YBR021W, strain FUR4, hits give low values 1.02 | locus YBR023C, strain chs3, hits give low values 0.988 | locus YBR171W, strain sec66, hits give low values 0.985 | locus YBR231C, strain swc5, hits give low values 0.989 | locus YBR279W, strain paf1, hits give low values 0.992 | locus YCL011C, strain gbp2, hits give low values 0.986 | locus YCL016C, strain dcc1, hits give low values 0.99 | locus YCL029C, strain bik1, hits give low values 0.925 | locus YCL069W, strain vba3, hits give low values 1 | locus YCR088W, strain abp1, hits give low values 0.975 | locus YDL005C, strain med2, hits give low values 1 | locus YDL035C, strain GPR1, hits give low values 0.906 | locus YDL040C, strain nat1, hits give low values 0.98 | locus YDL074C, strain BRE1, hits give low values 0.838 | locus YDL101C, strain DUN1, hits give low values 0.912 | locus YDL134C, strain PPH21, hits give low values 0.935 | locus YDL185W, strain tfp1, hits give low values 0.937 | locus YDL192W, strain arf1, hits give low values 0.949 | locus YDR001C, strain nth1, hits give low values 0.986 | locus YDR069C, strain doa4, hits give low values 0.968 | locus YDR101C, strain arx1, hits give low values 0.965 | locus YDR137W, strain rgp1, hits give low values 0.946 | locus YDR159W, strain sac3, hits give low values 0.963 | locus YDR195W, strain ref2 1.09 | locus YDR297W, strain sur2, hits give low values 0.981 | locus YDR318W, strain mcm21, hits give low values 0.924 | locus YDR334W, strain swr1, hits give low values 1.01 | locus YDR335W, strain msn5, hits give low values 1 | locus YDR388W, hits give low values 0.947 | locus YDR392W, strain spt3, hits give low values 0.965 | locus YEL003W, strain gim4, hits give low values 0.986 | locus YEL037C, strain rad23, hits give low values 0.991 | locus YEL061C, strain CIN8 (second series), hits give low values 0.988 | locus YEL061C, strain CIN8, hits give low values 0.931 | locus YER015W, strain faa2, hits give low values 0.991 | locus YER016W, strain bim1, hits give low values 0.988 | locus YER110C, hits give low values 0.929 | locus YER111C, strain swi4, hits give low values 0.991 | locus YER155C, strain BEM2 (second series), hits give low values 0.997 | locus YER155C, strain BEM2, hits give low values 0.949 | locus YER167W, strain BCK2, hits give low values 0.932 | locus YFR010W, strain ubp6, hits give low values 0.982 | locus YGL078C, strain dbp3, hits give low values 1 | locus YGL086W, strain mad1, hits give low values 0.954 | locus YGL167C, strain pmr1, hits give low values 0.954 | locus YGL173C, strain kem1, hits give low values 0.985 | locus YGL227W, strain vid30, hits give low values 0.991 | locus YGL240W, strain doc1, hits give low values 0.993 | locus YGL248W, strain PDE1, hits give low values 0.932 | locus YGL253W, strain hxk2, hits give low values 0.997 | locus YGR078C, strain PAC10, hits give low values 0.886 | locus YGR135W, strain pre9, hits give low values 0.917 | locus YGR229C, strain SMI1, hits give low values 0.852 | locus YGR252W, strain gcn5, hits give low values 1.04 | locus YHR013C, strain ard1, hits give low values 1.03 | locus YHR027C, strain rpn1, hits give low values 0.997 | locus YHR030C, strain SLT2, hits give low values 0.951 and 0.911 | locus YHR079C, strain IRE1 (second series), hits give low values 0.943 | locus YHR079C, strain IRE1, hits give low values 0.939 | locus YHR094C, strain hxt1, hits give low values 0.948 | locus YHR129C, strain ARP1, hits give low values 0.955 | locus YHR142W, strain chs7, hits give low values 0.994 | locus YHR200W, strain rpn10, hits give low values 0.938 | locus YIL066C, strain RNR3, hits give low values 0.899 | locus YIL073C, strain SPO22, hits give low values 0.969 | locus YIL125W, strain kgd1, hits give low values 0.986 | locus YJL092W, strain hpr5, hits give low values 0.98 | locus YJL095W, strain BCK1 (second series), hits give low values 1 | locus YJL095W, strain BCK1, hits give low values 0.903 and 0.92 | locus YJL115W, strain asf1, hits give low values 1 | locus YJL129C, strain trk1, hits give low values 0.949 | locus YJL154C, strain vps35, hits give low values 0.97 | locus YJL164C, strain tpk1, hits give low values 0.983 | locus YJL166W, strain qcr8, hits give low values 0.974 | locus YJL187C, strain SWE1 (second series), hits give low values 0.916 | locus YJL187C, strain SWE1, hits give low values 0.984 | locus YJR043C, strain POL32, hits give low values 0.977 | locus YJR066W, strain TOR1, hits give low values 0.867
active: locus YAL013W, strain DEP1, hits give low values 0.879 | locus YBR229C, strain ROT2, hits give low values 0.909 | locus YDR150W, strain NUM1, hits give low values 0.896 | locus YDR162C, strain NBP2, hits give low values 0.82 | locus YDR502C, strain sam2, hits give low values 0.919 | locus YIR030C, strain dcg1, hits give low values 0.925 | locus YJL134W, strain LCB3, hits give low values 0.922 | locus YJL168C, strain set2, hits give low values 0.931
